The source of these data is PubChem BioAssay (EPA / NIEHS).

By AC50 is commonly meant the concentration at which the activity in the assay is half-maximal.

Records with an inconclusive call do not appear. Active and inactive are the calls of the source. Rule for the calls, unless noted: active = hit-call score of the fitted dose curve at least 0.9, where 1 is the maximum; inactive = score below 0.9.

In assay [1] the target is Oxysterols receptor LXR-alpha (Homo sapiens) (UniProt Q13133). The assay is described as follows: ATG_LXRa_TRANS: Attagene TRANS-FACTORIAL HepG2 Assay for human Liver X Receptor alpha (LXRa) (AID 2282980; active = hit-call score of the fitted dose curve at least 0.9, where 1 is the maximum). The following applies: HepG2 Attagene TRANS reporter, LXRa transactivation. Summed up: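 HepG2 cells transiently transfected with GAL4-UAS reporter units for chimeric NR-Gal4 proteins, exposed to chemicals for 24 h. Reporter mRNA quantified by RT-PCR and capillary electrophoresis; gain of signal fitted relative to DMSO.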

In assay [2] the target is Oxysterols receptor LXR-beta (Homo sapiens) (UniProt P55055). Briefly: ATG_LXRb_TRANS: Attagene TRANS-FACTORIAL HepG2 Assay for human Liver X Receptor beta (LXRb) (AID 2282981; active = hit-call score of the fitted dose curve at least 0.9, where 1 is the maximum). The following applies: HepG2 Attagene TRANS GAL4-LXRb reporter, mRNA. In outline: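 Liver-derived HepG2 cells transfected with Gal4-responsive reporters were dosed for 24 h. Activation was scored as rise in reporter mRNA, by RT-PCR and capillary electrophoresis, above DMSO baseline.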

The target of assay [3] is Hepatocyte nuclear factor 4-alpha (Homo sapiens) (UniProt P41235). The assay is described as follows: ATG_HNF4a_TRANS: Attagene TRANS-FACTORIAL HepG2 Assay for human Hepatocyte Nuclear Factor 4 alpha (HNF4a) (AID 2282982; active = hit-call score of the fitted dose curve at least 0.9, where 1 is the maximum). The following applies: HepG2 HNF4a transactivation reporter, mRNA readout. In outline: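 Using HepG2 liver cells transfected with GAL4-UAS reporter units, chemical-induced mRNA increases were assessed after 24 hours. Fluorescent RT-PCR fragments were separated by capillary electrophoresis and compared with DMSO negative controls.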

Assay [4] in a line: ATG_M_32_TRANS: Attagene TRANS-FACTORIAL HepG2 Assay for M32 Transcription Factor (Internal Marker) (AID 2282984; active = hit-call score of the fitted dose curve at least 0.9, where 1 is the maximum;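 note: transcript level of a background control reporter unit measured by RT-PCR and capillary electrophoresis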). The following applies: HepG2 Attagene TRANS M32 internal marker reporter. Summed up: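 Fluorescence-detected mRNA induction, HepG2 liver cells, 24 h after dosing. Multiple GAL4-UAS reporter units introduced by transient transfection; background-control endpoint analysed for gain of signal against DMSO.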

Assay [5] concerns the target Nuclear receptor subfamily 4 group A member 2 (Homo sapiens) (UniProt P43354). Briefly: ATG_NURR1_TRANS: Attagene TRANS-FACTORIAL HepG2 Assay for human Nuclear Receptor Related Protein 1 (NURR1) (AID 2282985; active = hit-call score of the fitted dose curve at least 0.9, where 1 is the maximum). The following applies: HepG2 Attagene TRANS reporter, mRNA readout. Summed up: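 Chimeric NR-Gal4 proteins were expressed in human HepG2 cells bearing GAL4-UAS reporter units, and induced reporter mRNA was quantified 24 h post-dosing by RT-PCR and capillary electrophoresis.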

Assay [6] concerns the target Transcriptional activator Myb (Homo sapiens) (UniProt P10242). The assay is described as follows: ATG_Myb_CIS: Attagene CIS-FACTORIAL HepG2 Assay for human Myeloblastosis (Myb) Proto-Oncogene Transcription Factor (AID 2282986). The following applies: HepG2 Attagene CIS-FACTORIAL Myb reporter transcription; actives raise or lower the signal. In outline:
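HepG2 cells were transiently transfected with cis-regulated multiple reporter transcription units reflecting endogenous Myb activity, then exposed to compound for 24 hours. Reporter mRNA was measured by RT-PCR with capillary electrophoresis; bidirectional fitting versus DMSO baseline.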

In assay [7] the target is Nuclear respiratory factor 1 (Homo sapiens) (UniProt Q16656). Briefly: ATG_NRF1_CIS: Attagene CIS-FACTORIAL HepG2 Assay for human Nuclear Respiratory Factor 1 (NRF1) Orphan Gene (AID 2282987). The following applies: HepG2 NRF1 cis-element reporter, Attagene multiplex; actives raise or lower the signal. In outline: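 HepG2 cells transiently transfected with multiple reporter transcription units under cis-regulatory promoter control, so endogenous transcription-factor activity is read. After 24 h compound exposure, reporter mRNA quantified by RT-PCR, fluorescent labelling, HpaI digestion and capillary electrophoresis; bidirectional fitting versus DMSO.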

A short description of assay [8]: ATG_NFI_CIS: Attagene CIS-FACTORIAL HepG2 Assay for human Nuclear Factor I (NFI) (AID 2282989). The following applies: HepG2 cis-regulatory reporter, NFI response element transcription; actives raise or lower the signal. Summed up:
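After transient transfection of HepG2 with cis-promoter reporter constructs and 24 h dosing, RNA is reverse-transcribed, amplified, 6-FAM end-labelled and HpaI-digested before capillary analysis. Bidirectional curve fitting against DMSO.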

In assay [9] the target is Myc proto-oncogene protein (Homo sapiens) (UniProt P01106). The assay is described as follows: ATG_Myc_CIS: Attagene CIS-FACTORIAL HepG2 Assay for human Myelocytomatosis (Myc) Proto-Oncogene Transcription Factor (AID 2282990). The following applies: HepG2, Attagene cis-reporter transcription factor activity; actives raise or lower the signal. Summed up: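 HepG2 cells transiently transfected with multiple cis-promoter-driven reporter transcription units, so endogenous TF activity is read. After 24 h compound exposure, reporter mRNA was quantified by RT-PCR, 6-FAM labelling, HpaI digestion and capillary electrophoresis; bidirectional fit versus DMSO.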

Assay [10] can be described thus: ATG_NF_kB_CIS: Attagene CIS-FACTORIAL HepG2 Assay for human Nuclear Factor Kappa B (NF-kB) (AID 2282991). The following applies: HepG2 Attagene cis-factorial NF-kB reporter mRNA; actives raise or lower the signal. Summed up:
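HepG2 cells transiently transfected with multiplexed cis-element reporter units measuring endogenous transcription factor activity; reporter mRNA read 24 h after dosing by RT-PCR, fluorescent labelling, HpaI digestion and capillary electrophoresis. Bidirectional fit against DMSO baseline.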

Assay [11] is described as follows: ATG_Oct_MLP_CIS: Attagene CIS-FACTORIAL HepG2 Assay for human Octamer-Binding Transcription Factor (Oct) (AID 2282993). The following applies: HepG2 Attagene cis-factorial Oct reporter, mRNA; actives raise or lower the signal. Summed up:
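Cells of the HepG2 line express promoter-controlled reporter sequences whose mRNA levels, after 24 h treatment, are measured by RT-PCR and capillary electrophoresis. Increases and decreases are scored relative to DMSO.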

In assay [12] the target is Cellular tumor antigen p53 (Homo sapiens) (UniProt P04637). The assay is described as follows: ATG_p53_CIS: Attagene CIS-FACTORIAL HepG2 Assay for human p53 Transcription Factor (AID 2282994). The following applies: HepG2 p53 cis-element reporter, Attagene mRNA; actives raise or lower the signal. Summed up:
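Read-out: reporter mRNA by RT-PCR plus capillary electrophoresis with fluorescence detection. Human HepG2 liver cells carried transfected multi-reporter cis-element constructs, dosed 24 h. Gain or loss of signal fitted bidirectionally against DMSO control.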

The nature of assay [13]: ATG_M_06_TRANS: Attagene TRANS-FACTORIAL HepG2 Assay for M06 Transcription Factor (Internal Marker) (AID 2282983; active = hit-call score of the fitted dose curve at least 0.9, where 1 is the maximum;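 note: reporter transcript level by RT-PCR then capillary electrophoresis fluorescence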). The following applies: HepG2 Attagene TRANS M06 internal marker reporter. In outline:
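mRNA levels of a reporter transcript, quantified as FAM fluorescence on capillary electrophoresis, served as readout. HepG2 cells expressing exogenous GAL4-chimera reporter constructs were exposed for 24 h. Gain of signal over DMSO was evaluated.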

Assay [14] in a line: ATG_NRF2_ARE_CIS: Attagene CIS-FACTORIAL HepG2 Assay for human Nuclear Factor Erythroid 2 Related Factor 2 (NFR2) response to Antioxidant Response Elements (ARE) (AID 2282992). The following applies: HepG2 Attagene ARE/NRF2 reporter, transcription factor activity; actives raise or lower the signal. In outline: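 Readout: reporter mRNA quantified by RT-PCR plus FAM-labelled primer extension, HpaI digestion and capillary electrophoresis, 24 h after dosing transfected HepG2 cells. Gain or loss of signal is fitted bidirectionally against DMSO baseline.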

The nature of assay [15]: BSK_3C_TissueFactor: BioMAP Diversity Plus: 3C Assay for Tissue Factor Biomarker Activity (AID 2282997). The following applies: BioMAP 3C HUVEC, tissue factor biomarker readout; actives raise or lower the signal. Summed up: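 Tissue Factor measured by ELISA, 24 h after treatment of primary HUVEC in the BioMAP 3C setting.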
The nature of assay [16]: BSK_3C_uPAR: BioMAP Diversity Plus: 3C Assay for Urokinase-type plasminogen activator receptor (uPAR) Biomarker Activity (AID 2282998). The following applies: BioMAP 3C HUVEC, uPAR biomarker ELISA; actives raise or lower the signal. In outline:
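Endothelial primary cells of human umbilical vein origin received test chemical; 24 h later uPAR was assayed by ELISA. Fitting was bidirectional, DMSO as negative control.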
In general terms: ELISA stands for enzyme-linked immunosorbent assay.

Assay [17] is described as follows: BSK_3C_VCAM1: BioMAP Diversity Plus: 3C Assay for Vascular cell adhesion molecule 1 (VCAM1) Biomarker Activity (AID 2282999). The following applies: BioMAP 3C HUVEC, VCAM1 ELISA, cytokine-stimulated; actives raise or lower the signal. In outline:
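Vascular primary endothelium (human umbilical vein) was exposed to chemicals and assayed 24 h later. VCAM-1 levels came from ELISA, with DMSO serving as baseline for bidirectional fitting.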

Hepatocyte nuclear factor 4-alpha (Homo sapiens), sequence (P41235 whole entry, looked up, the tested form may be a part): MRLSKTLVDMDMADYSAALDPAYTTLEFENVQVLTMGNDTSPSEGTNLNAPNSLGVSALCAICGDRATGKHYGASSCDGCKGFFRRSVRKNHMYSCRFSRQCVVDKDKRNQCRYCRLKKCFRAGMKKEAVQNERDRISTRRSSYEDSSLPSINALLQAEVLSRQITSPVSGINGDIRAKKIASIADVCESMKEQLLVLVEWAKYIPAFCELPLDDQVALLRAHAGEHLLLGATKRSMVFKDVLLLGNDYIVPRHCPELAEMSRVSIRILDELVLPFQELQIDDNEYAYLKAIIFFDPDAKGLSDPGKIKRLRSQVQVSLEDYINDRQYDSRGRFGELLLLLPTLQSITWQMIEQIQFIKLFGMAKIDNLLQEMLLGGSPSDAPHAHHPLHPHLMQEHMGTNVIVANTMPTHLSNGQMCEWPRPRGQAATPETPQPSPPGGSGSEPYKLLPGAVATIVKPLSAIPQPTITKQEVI
Nuclear receptor subfamily 4 group A member 2 (Homo sapiens), sequence (P43354 whole entry, looked up, the tested form may be a part): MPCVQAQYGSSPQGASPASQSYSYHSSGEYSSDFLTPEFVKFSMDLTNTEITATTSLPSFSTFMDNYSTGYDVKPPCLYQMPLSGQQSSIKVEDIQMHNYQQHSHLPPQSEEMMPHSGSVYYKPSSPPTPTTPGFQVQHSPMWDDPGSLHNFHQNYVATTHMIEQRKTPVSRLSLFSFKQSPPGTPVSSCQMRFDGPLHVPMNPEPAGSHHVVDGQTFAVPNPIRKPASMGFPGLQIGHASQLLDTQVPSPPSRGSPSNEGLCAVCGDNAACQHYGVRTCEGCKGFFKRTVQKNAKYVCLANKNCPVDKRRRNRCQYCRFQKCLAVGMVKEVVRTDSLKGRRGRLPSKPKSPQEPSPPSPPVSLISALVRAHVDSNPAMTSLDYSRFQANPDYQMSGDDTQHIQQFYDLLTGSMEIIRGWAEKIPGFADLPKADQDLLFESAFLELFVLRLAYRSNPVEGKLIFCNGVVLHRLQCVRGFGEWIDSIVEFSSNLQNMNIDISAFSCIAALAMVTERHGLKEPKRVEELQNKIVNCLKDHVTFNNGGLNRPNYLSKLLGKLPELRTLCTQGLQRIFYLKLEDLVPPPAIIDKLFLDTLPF
Myc proto-oncogene protein (Homo sapiens), sequence (P01106 whole entry, looked up): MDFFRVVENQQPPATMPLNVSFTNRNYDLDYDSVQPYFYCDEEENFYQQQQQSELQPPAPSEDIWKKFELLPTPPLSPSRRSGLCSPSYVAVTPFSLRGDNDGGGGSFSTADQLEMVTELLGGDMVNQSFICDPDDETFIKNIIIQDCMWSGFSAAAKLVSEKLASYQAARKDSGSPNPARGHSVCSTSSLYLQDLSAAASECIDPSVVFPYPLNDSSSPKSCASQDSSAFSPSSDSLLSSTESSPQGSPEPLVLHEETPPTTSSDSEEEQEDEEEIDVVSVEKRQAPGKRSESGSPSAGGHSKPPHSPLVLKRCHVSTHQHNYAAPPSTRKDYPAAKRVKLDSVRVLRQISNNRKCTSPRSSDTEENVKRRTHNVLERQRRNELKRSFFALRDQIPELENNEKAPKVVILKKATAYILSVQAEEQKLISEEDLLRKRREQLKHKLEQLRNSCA
Oxysterols receptor LXR-beta (Homo sapiens), sequence (P55055 whole entry, looked up, the tested form may be a part): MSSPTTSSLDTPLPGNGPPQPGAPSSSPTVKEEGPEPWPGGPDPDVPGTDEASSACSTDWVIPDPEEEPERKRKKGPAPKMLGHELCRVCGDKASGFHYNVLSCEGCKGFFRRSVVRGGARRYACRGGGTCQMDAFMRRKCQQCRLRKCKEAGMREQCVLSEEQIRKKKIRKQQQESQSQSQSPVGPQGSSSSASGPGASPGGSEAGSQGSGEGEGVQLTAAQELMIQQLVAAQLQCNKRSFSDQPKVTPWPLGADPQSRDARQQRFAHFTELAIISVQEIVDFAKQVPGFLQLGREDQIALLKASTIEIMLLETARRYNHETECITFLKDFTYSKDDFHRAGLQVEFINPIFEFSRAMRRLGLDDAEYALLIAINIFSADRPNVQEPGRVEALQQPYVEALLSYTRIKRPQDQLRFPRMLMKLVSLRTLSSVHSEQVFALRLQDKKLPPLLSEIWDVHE
Nuclear respiratory factor 1 (Homo sapiens), sequence (Q16656 whole entry, looked up): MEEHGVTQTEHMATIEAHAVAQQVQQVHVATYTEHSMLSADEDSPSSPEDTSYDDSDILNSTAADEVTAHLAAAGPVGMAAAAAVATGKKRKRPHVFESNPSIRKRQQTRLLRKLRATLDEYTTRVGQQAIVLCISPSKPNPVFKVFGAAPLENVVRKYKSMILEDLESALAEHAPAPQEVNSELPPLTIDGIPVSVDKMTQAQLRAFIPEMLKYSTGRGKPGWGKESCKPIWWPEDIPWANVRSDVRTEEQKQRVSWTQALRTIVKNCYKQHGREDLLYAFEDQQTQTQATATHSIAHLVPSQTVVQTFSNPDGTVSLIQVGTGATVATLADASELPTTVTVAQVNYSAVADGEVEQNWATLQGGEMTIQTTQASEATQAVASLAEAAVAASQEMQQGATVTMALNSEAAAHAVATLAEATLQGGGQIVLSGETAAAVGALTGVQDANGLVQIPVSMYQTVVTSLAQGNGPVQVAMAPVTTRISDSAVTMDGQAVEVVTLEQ
Transcriptional activator Myb (Homo sapiens), sequence (P10242 whole entry, looked up): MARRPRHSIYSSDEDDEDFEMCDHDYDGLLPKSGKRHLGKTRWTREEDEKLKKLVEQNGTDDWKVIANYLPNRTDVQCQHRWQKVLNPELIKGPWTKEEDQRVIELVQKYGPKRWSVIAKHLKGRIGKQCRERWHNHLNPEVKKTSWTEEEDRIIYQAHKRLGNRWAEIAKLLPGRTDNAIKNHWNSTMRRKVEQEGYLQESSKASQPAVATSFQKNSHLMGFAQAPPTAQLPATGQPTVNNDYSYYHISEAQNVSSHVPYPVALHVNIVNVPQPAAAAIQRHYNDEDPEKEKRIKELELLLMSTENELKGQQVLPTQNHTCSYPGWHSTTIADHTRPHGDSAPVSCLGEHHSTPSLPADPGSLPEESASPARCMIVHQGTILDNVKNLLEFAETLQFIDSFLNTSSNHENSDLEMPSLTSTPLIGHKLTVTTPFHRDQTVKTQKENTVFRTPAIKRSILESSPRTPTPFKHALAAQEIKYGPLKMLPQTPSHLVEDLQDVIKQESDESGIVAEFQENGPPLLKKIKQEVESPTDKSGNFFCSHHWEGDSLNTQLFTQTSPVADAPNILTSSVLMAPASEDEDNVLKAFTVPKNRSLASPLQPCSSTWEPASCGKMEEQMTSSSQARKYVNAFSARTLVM
Oxysterols receptor LXR-alpha (Homo sapiens), sequence (Q13133 whole entry, looked up, the tested form may be a part): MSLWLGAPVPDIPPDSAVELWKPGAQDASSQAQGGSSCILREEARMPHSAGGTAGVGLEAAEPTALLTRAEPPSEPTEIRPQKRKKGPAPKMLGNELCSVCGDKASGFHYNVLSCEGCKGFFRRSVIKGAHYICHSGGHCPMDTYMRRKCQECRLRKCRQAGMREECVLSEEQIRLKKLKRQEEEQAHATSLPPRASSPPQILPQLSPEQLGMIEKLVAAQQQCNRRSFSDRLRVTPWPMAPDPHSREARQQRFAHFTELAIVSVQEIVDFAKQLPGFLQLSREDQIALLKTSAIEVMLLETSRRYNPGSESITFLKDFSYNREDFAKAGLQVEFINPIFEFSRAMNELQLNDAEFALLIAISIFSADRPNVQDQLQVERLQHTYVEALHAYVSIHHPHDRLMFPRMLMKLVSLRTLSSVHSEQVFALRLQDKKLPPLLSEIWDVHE
Cellular tumor antigen p53 (Homo sapiens), sequence (P04637 whole entry, looked up): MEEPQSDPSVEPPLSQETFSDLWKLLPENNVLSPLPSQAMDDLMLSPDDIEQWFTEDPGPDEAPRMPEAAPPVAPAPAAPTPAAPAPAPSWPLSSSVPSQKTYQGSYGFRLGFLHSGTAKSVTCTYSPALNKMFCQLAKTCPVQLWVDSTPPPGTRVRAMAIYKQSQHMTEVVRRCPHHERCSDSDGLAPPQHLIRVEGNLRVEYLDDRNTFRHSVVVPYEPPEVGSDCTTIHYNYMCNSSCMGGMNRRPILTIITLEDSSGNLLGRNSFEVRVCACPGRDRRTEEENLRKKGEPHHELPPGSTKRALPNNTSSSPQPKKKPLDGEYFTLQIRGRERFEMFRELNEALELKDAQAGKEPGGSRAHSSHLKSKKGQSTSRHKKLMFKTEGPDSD

For the compound `CC(=O)OC(C)(C)C`, the compound was called inactive in assay [1], in [2], in assay [3], in assay [4], in [5] and in [6]. Moreover, the outcome in [7], in assay [8], in assay [9], in assay [10], in [11] and in [12] was inactive.
Take `CC(C)=CCCC(C)=CC(=O)O`: the compound was called inactive in assay [1], in assay [2], in assay [13], in assay [7], in [8] and in [9]. In addition, the outcome in [10], in assay [14] and in assay [11] was inactive.
For `C=CCCCCCCCCC(=O)OCC`, the compound was classed as inactive in [1], in [13], in [4], in [5], in assay [7] and in [8]. Moreover, the call in [9] and in assay [11] was inactive. The AC50 in assay [14] was 61.7 µM (active).
For `CNC(=C[N+](=O)[O-])NCCSCc1ccc(CN(C)C)o1`, the result in assay [1], in assay [2], in assay [13], in assay [4], in assay [5] and in [6] was inactive. Besides, the outcome in assay [7], in assay [9], in assay [10], in assay [14] and in [11] was inactive.
Regarding `CC1=CC[C@@H](C(C)(C)O)CC1`, the compound was called inactive in assay [1], in assay [2], in assay [3], in assay [13], in assay [6] and in assay [7]. Also, the compound was classed as inactive in [8], in assay [9], in assay [10], in assay [11] and in [12]. Also, the concentration at half-maximal activity (AC50) in assay [14] was 40.6 µM (active).
With `[O-]/[N+](=N\O)c1ccccc1`, the result in [1], in assay [3], in assay [13], in assay [4], in assay [6] and in assay [7] was inactive. For the same compound, the result in assay [8], in assay [9], in assay [11] and in [12] was inactive. For the same compound, the AC50 in assay [14] is 17.3 µM (active).
Consider `CC(C)=CC(=O)O`, for which the compound was called inactive in [1], in assay [13], in [4], in assay [5], in [6] and in assay [7]. Besides, the compound was classed as inactive in [8], in [9], in assay [10], in assay [14] and in assay [11].
For `O=S(=O)(O)CCCN1CCOCC1`, the compound was called inactive in assay [1], in assay [13], in [5], in assay [6], in assay [7] and in assay [8]. In addition, the result in [9], in assay [14], in assay [11] and in [12] was inactive.
Consider `OCC=Cc1ccccc1`, for which the result in [1], in assay [2], in assay [5], in assay [6], in [7] and in [8] was inactive. Further, the compound was classed as inactive in [10] and in [11]. Also, the AC50 in assay [14] is 65.9 µM (active).
`CCOC(=O)C=Cc1ccccc1`: the call in assay [1], in [4], in [5], in [6], in assay [7] and in assay [8] was inactive. In addition, the compound was called inactive in assay [10], in [11], in [12], in assay [15], in assay [16] and in assay [17]. Moreover, in [14], the AC50 was 42.3 µM (active).
